# From PubChem
# The list is not random: actives were taken first. Their share in the collection is about 7.3%.
# FLuc modulator: inhibits or activates purified firefly luciferase, miR-21 counter-screen | purified FLuc, Km substrates, luminescence inhibition | P08659 | Potency, µM (titrated, usually from 57.5 µM), without a hit: top-dose activity change, negative = inhibition, actives largely listed as inhibitors | actives 6.9% (n = 360,000);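 further: plate controls were vehicle for no effect and reference inhibitor for full effect; nearly all actives have a fitted effect of over 55% in size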
# Target sequence (P08659 whole entry, looked up): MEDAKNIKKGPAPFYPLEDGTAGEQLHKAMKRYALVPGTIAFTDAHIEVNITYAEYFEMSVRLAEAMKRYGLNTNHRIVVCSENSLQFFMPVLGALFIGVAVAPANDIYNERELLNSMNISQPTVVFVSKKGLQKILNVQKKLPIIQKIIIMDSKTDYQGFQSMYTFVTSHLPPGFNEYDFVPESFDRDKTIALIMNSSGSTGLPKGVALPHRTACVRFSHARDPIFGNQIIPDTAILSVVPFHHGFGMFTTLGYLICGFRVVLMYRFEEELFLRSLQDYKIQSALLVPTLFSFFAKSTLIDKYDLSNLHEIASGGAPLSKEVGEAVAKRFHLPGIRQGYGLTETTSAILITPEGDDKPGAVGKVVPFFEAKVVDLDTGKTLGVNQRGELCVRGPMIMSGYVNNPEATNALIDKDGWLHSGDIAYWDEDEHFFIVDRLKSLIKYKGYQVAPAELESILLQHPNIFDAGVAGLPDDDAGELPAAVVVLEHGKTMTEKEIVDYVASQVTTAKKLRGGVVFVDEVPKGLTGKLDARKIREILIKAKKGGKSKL
#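 Biochemical qHTS of compounds, final roughly 60 µM downward over six points, against 10 nM purified firefly luciferase using Km concentrations of substrates (10 uM D-luciferin, 10 uM ATP) in Tris acetate pH 7.5 buffer; luminescence output.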
# SMN2 splice enh: increases expression of the SMN2 splice variant | Potency, µM (series often up to 46.1 µM), inactives show top-dose activity change, positive = activation, actives largely listed as activators | HEK293 SMN2-luciferase splicing reporter, luminescence, 30-36 h | actives 2.8% (n = 210,000) | AID 1458; further: % of control where 0% means no effect; nearly all actives have a fitted effect of over 55% in size
#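 qHTS luciferase splicing reporter: luminescence rises when SMN2 exon 7 is included in transfected HEK293 cells. Compound exposure lasted 30-36 h at 37C, with 4.5 mM final sodium butyrate as control, followed by a ONE-Glo read.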
# uPA generation: blocks generation of uPA at the cell surface; AID 540303; actives 0.31% (n = 330,000); Potency, µM (top dose mostly 38.3 µM), for the others: top-dose activity change, negative = inhibition, most hits filed as inhibitors; cell surface uPA generation assay, qHTS; active means well fitted inhibition curve with a large enough effect; inconclusive means small, poorly fitted or top-dose-only effect; inactive means no such curve, though single readings can be large or run the other way; tested in mouse RAW 264.7 cells; further: on the % scale 0 is the no-effect control and ±100 the full control effect; nearly all actives have a fitted effect of over 55% in size
# NPC1 promoter act: activators of NPC1 promoter; Huh7 NPC1 promoter luciferase reporter, 24 h; actives 2.4% (n = 320,000); Potency, µM (series often up to 9.22 µM), inactives show at the highest dose activation, actives largely listed as activators; further: % of control where 0% means no effect; nearly all actives have a fitted effect of over 60% in size
#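 Luminescence read-out of NPC1 promoter-driven luciferase in stably transfected Huh7 cells; compounds delivered in DMSO and left 24 h at 37C, 5% CO2, qHTS titration format.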
# ELG1 genotoxic: inducers of genotoxicity in HEK293T ELG1-luciferase cells. HEK293T ELG1-luciferase reporter, luminescence, 16 h. Potency, µM (titrated, usually from 46 µM), inactives show at the highest dose activity change, positive = activation, hits mostly activators. actives 1.3% (n = 330,000); further: % of control where 0% means no effect; nearly all actives have a fitted effect of over 60% in size
#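 Genotoxic stress is detected as increased luminescence from luciferase-tagged ELG1 in HEK293T cells, measured with ONE-Glo after a 16 hr treatment at 37 °C.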
# Rab9 prom act: Rab9 promoter activation; Potency, µM (series often up to 9.22 µM), for the others: at the top dose activation, negative = inhibition, actives largely listed as activators; AID 485297; actives 2.8% (n = 320,000); Huh7 Rab9 promoter-luciferase reporter, luminescence, 24 h; further: % of control where 0% means no effect; nearly all actives have a fitted effect of over 60% in size
#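 Promoter activation is measured as luciferase luminescence in Huh7 cells stably transfected with a Rab9 promoter–luciferase construct, following 24 h compound exposure at 37 °C and 10 min reagent incubation at ambient temperature.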
# The depositor's hits bear a star; ? = inconclusive; . = no result given; [ ] = remark or other dose. Unless noted, the call rests on the fitted dose curve; in most records, active means well fitted curve in the direction sought with a large enough effect; inconclusive means small, poorly fitted or top-dose-only effect, or another doubt; inactive means no such curve, though single readings can be large; an effect the other way counts as inactive or inconclusive. Potency means the concentration at half of the fitted maximal effect.
SMILES,FLuc modulator,SMN2 splice enh,uPA generation,NPC1 promoter act,ELG1 genotoxic,Rab9 prom act
FC(F)(F)c1cc(CN2CCCC3(CCNCC3)C2)cc(C(F)(F)F)c1,.,-2%,.,.,.,.
CCCn1nnc(NC(=O)c2ccc(Cl)cc2Cl)n1,19µM*,88%,-2%,3.2µM*,9.2µM*,3.2µM*
Cc1ccccc1-c1nc(-n2ccnc2)c2ccccc2n1,.,-42%,.,.,.,.
Cc1cc(-n2c(C)cc(C(=O)COc3ccc4ccc(=O)oc4c3)c2C)no1,17µM*,-15%,3%,-1%,-2%,7%
O=[N+]([O-])c1ccc(/C=N/N2CCCCC2)cc1,9.5µM*,.,-11%,2.5µM*,?,29%[1.84 µM]
COc1ccc(-c2nc3ccccn3c2/N=C/c2ccc(OC)c(OC)c2)cc1O,13µM*,6%,0%,-5%,8%,6%
Cc1cc(N2CCCCC2)nc2ccc(NC(=O)CCC(=O)NCCC(C)C)cc12,7.6µM*,65%,0%,?,?,3.2µM*
CCCc1cc(C(=O)Nc2cccnc2Cl)no1,?,-14%,1%,1%,?,27%
Cc1nc2ccc(S(=O)(=O)CCC(=O)Nc3ccc(Cl)cc3)cc2s1,-1%,.,.,.,.,.
Brc1ccc(OCc2cn3ccccc3n2)cc1,2.7µM*,10µM*,-12%,1.6µM*,?,0.63µM*
CSc1nc2ccc(NC(=O)c3cccs3)cc2s1,.,.,?,.,17%,.
O=C(CS(=O)(=O)c1nc(-c2ccc(Cl)cc2)cn1-c1ccccc1)Nc1cccc(Cl)c1,?,13µM*,.,.,.,.
O=C1CC(c2ccco2)Sc2nc3ccccc3n21 (stereo not drawn),12µM*,11%,-5%,-1%,?,-3%
CN(C)c1nc(Nc2ccccc2)nc(N(C)C)n1,-12%,-11%,1%,4%,-6%,8%
CCC(C)(C)c1ccc(OCCCC[n+]2cccc(C)c2)c(C(C)(C)CC)c1,1%,-82%,-1%,-23%,-11%,-23%
COc1ccc(CN(C(=O)c2cc3ccccc3oc2=O)C2CCCC2)cc1,0%,-26%,0%,-1%,-3%,-7%
O=C(O)c1ccccc1-c1csc(-c2ccccc2)n1,15µM*,?,-3%,?,?,4µM*
CCOC(=O)N1CCN(S(=O)(=O)c2ccc(C(=O)Nc3nnc(CC)o3)cc2)CC1,16%,3.5µM*,-8%,-4%,-2%,-4%
CCCOc1nc(SCCC)nc2c1cnn2-c1ccccc1,4%,.,-1%,-3%,2%,-2%
Cc1cccc[n+]1CCCCCCCCCC[n+]1ccccc1C,1%,-31%,2%,-37%,-7%,-43%
Cc1c(C(=O)OCC(C)C)[nH]c2c1C(=O)CC(c1cccs1)C2 (stereo not drawn),4%,-12%,-4%,-13%,16%,-25%
N#C/C(=C\c1cccs1)C(=O)Nc1nccs1,4.3µM*,?,-2%,3.5µM*,?,2.8µM*
C[C@@](N)(Cc1ccc(O)c(O)c1)C(=O)O,.,1%,.,.,.,.
COc1ccc(NC(=O)C(=O)Nc2cccc3cccnc23)cc1OC,-13%,.,-2%,0%,7%,?
Cn1c2ccccc2c(=O)c2cc(C#CC3=CCCCC3)ccc21,6.7µM*,.,6.3µM*,?,?,?
SMILES,FLuc modulator,SMN2 splice enh,uPA generation,NPC1 promoter act,ELG1 genotoxic,Rab9 prom act
COc1ccc2c3c(ccc2c1)C(=O)/C(=C/O)CC3,.,.,3%,.,.,.
COc1ccccc1OCC(=O)Nc1ccncc1,0%,.,21%,-4%,-6%,-4%
O=C(CSc1nc(-c2ccccc2)cs1)Nc1nccs1,-1%,20%,4%,3%,0%,15%
O=C(Nc1ccc(F)cc1)C1CCCCC1,-4%,-12%,0%,3%,2%,18%
COc1ccc(C(=O)Nc2nnc(-c3ccccc3)s2)cc1,-12%,.,2%,0.79µM*,18µM*,1.3µM*
O=C(CCNC(=O)c1ccco1)Nc1nc2ccccc2s1,?,.,2%,26%,9%,?
COCCn1c(C)cc(C(=O)CSc2nc3ccccc3c(=O)[nH]2)c1C,5.4µM*,?,-5%,1.8µM*,?,1.6µM*
O=C(Nc1ccc(F)cc1)[C@H](Cc1ccccc1)N1Cc2ccccc2C1=O,2%,0%,.,.,.,.
Cc1nc2cc(NC(=O)c3ccc(Cl)cc3)ccc2n1C,4.3µM*,.,-71%,0.28µM*,1µM*,0.28µM*
O=C(Nc1nc2ccccc2[nH]1)c1ccccc1[N+](=O)[O-],?,13µM*,-7%,?,15%,20%
O=C(O)/C=C/c1ccc(S(=O)(=O)Nc2ccccc2C(=O)Nc2ccc(F)cc2)cc1,12µM*,.,-4%,-1%,8%,2%
CSc1nc(N)n2nc(-c3ccc(Cl)cc3)cc2n1,0.67µM*,.,-9%,2µM*,?,1.6µM*
COc1ccc(-c2csc(/C(C#N)=C\c3ccc(OC)c([N+](=O)[O-])c3)n2)cc1,2%,-13%,1%,-3%,-3%,-5%
CC1Cc2ccccc2N1S(=O)(=O)c1cccc(C(=O)N2CCN(c3ncccn3)CC2)c1 (stereo not drawn),2%,0.56µM*,-8%,-11%,-14%,25%
O=C(O)Cc1sc(Nc2ccccc2)nc1-c1cccs1,12µM*,.,1%,?,?,27%
Oc1ccc(N=Nc2ccc3ccccc3c2)cc1,1.1µM*,.,?,3.5µM*,2.3µM*,?
CCCCOc1ccc(C(=O)N2CCN(c3ncccn3)CC2)cc1,2%,.,9%,1%,-1%,3%
COc1ccc(-c2cc(C(=O)Nc3c(C)n(C)n(-c4ccccc4)c3=O)c3ccccc3n2)cc1,15µM*,.,2%,-9%,-21%,-1%
Cc1ccc(C)c(N2CCN(c3nc4ccccc4c(=O)n3-c3ccc(Cl)cc3)CC2)c1,-9%,1%,.,.,.,.
Cc1ccc(C(=O)NC2(C(F)(F)F)C(=O)Nc3c2c(=O)[nH]c(=O)n3CCc2ccccc2)cc1 (stereo not drawn),?,-2%,.,.,.,.
O=C(NC1CC(=O)N(c2ccccc2)C1)c1cccs1 (stereo not drawn),4%,.,.,.,.,.
CCOC(=O)CNC(=O)CSc1ncnc2c1nnn2-c1ccc(F)cc1,?,-12%,-4%,0%,7%,-1%
Cc1ccccc1/C=C/C1=NCCN1,3%,-77%,4µM*,0%[46.1 µM],-44%,-39%[46.1 µM]
CC(C)N(CCNC(=O)c1ccc(OCC2CCCO2)cc1)C(C)C (stereo not drawn),-1%,.,-1%,-2%,0%,-1%
O=C(Oc1cccc2cccnc12)c1ccc(Br)o1,1%,-23%,1%,7%,0%,10%
Cc1cc(NC(=O)c2ccco2)ccc1NC(=O)c1ccco1,?,.,.,18%,?,16%
